{"source": "PubChem BioAssay AID623994", "about": "(NMMLSC, 2012)", "note": "Potency and affinity values are given separately. A number with no mark means an inactive call. Activity calls are given as the source filed them.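 The calls were made as follows: active = compounds whose fitted concentration for half the maximal dye retention is below 100 µM; inactive = the rest.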"}
{"target": "Multidrug resistance protein CDR2 (Candida albicans (strain SC5314 / ATCC MYA-2876)) (UniProt P78595)", "sequence (P78595 whole entry, looked up)": "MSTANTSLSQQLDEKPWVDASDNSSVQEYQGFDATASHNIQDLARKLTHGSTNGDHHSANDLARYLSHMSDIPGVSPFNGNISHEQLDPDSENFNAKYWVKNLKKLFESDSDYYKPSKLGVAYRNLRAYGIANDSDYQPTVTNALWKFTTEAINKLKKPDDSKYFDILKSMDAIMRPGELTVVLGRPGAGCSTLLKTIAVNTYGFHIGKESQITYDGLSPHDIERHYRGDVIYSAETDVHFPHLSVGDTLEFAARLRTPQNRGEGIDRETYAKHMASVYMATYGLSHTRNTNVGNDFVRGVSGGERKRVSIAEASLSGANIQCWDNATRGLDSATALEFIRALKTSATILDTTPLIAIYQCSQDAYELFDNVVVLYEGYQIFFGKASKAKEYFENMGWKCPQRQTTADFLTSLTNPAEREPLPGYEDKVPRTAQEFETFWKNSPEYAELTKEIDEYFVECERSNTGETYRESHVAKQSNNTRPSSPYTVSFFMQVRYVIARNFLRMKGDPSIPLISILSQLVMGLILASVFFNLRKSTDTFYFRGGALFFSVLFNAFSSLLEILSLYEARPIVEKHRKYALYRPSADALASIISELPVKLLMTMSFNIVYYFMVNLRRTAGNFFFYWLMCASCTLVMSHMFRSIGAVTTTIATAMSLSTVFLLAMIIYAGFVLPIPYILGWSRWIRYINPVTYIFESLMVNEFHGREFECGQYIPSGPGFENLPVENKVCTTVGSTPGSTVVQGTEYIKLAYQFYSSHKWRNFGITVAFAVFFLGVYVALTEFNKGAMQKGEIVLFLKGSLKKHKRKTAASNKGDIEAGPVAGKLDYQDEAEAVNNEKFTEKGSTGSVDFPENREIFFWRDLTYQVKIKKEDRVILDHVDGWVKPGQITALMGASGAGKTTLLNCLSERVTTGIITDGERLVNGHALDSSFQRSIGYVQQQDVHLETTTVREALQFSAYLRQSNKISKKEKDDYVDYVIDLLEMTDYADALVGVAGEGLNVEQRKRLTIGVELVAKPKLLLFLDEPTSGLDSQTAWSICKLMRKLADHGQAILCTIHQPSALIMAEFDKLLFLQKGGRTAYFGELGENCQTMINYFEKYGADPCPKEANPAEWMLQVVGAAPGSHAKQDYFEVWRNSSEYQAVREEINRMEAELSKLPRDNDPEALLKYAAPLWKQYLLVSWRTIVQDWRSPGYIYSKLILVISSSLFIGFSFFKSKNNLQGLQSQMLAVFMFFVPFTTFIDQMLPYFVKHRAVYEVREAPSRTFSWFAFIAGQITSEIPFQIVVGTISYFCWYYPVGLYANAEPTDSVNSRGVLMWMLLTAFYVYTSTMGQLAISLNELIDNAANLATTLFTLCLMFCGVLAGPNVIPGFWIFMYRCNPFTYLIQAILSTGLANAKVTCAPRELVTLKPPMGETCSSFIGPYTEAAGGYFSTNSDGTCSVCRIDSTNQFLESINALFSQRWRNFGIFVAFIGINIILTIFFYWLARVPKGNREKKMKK", "test": "CaCDR2 efflux pump inhibitors in yeast, dose response, S. cerevisiae AD1-8u, singleplex, Cherry Pick2 set (AID 623994)", "settings": "S. cerevisiae AD1-8u expressing CaCDR2, Nile Red efflux; series mostly up to 100 µM; Nile Red retention, efflux inhibition: at the top concentration", "units": {"Nile Red retention, efflux inhibition": "%"}}
{"smiles": "O=C(CSc1nnc(Cc2cccs2)n1Cc1ccco1)Nc1cccc(Cl)c1", "Nile Red retention, efflux inhibition": -4.45}
{"smiles": "O=C(C1CCCN(c2ncnc3c2nc2n3CCCCC2)C1)N1CCN(c2ccccc2)CC1", "note": "(stereo not given)", "Nile Red retention, efflux inhibition": -1.78}
{"smiles": "COc1cc(OC)c2ccc(=O)oc2c1C(CCN1CCCC1)c1ccc(N(C)C)cc1", "note": "(stereo not given)", "Nile Red retention, efflux inhibition": -2.33}
{"smiles": "CCC(Cc1ccccc1)OC(=O)c1ccccc1C(=O)O", "note": "(stereo not given)", "Nile Red retention, efflux inhibition": -3.71}
{"smiles": "COc1cccc(-c2sc3ccc(OC)cc3c2-c2ccc(OCCN3CCOCC3)cc2)c1", "Nile Red retention, efflux inhibition": 2.95}
{"smiles": "O=C(c1ccoc1)N1CCC2(CC1)Oc1ccc(F)cc1C(=O)C21CC(c2ccc(Cl)cc2)=NO1", "note": "(stereo not given)", "Nile Red retention, efflux inhibition": -6.86}
{"smiles": "COc1ccc(C2CC(c3ccccc3)=NN2c2ccc(S(N)(=O)=O)cc2)cc1", "note": "(stereo not given)", "Nile Red retention, efflux inhibition": -3.68}
{"smiles": "COc1ccc(CNC(=O)C(C#N)c2nc3ccccc3nc2N2CCCC2)cc1", "note": "(stereo not given)", "Nile Red retention, efflux inhibition": -1.94}
{"smiles": "O=C(NCCc1ccc(Cl)cc1)C1CCC(CNc2nc(=S)[nH]c3ccccc23)CC1", "note": "(stereo not given)", "Nile Red retention, efflux inhibition": -2.27}
{"smiles": "N#CC(C(=O)NCc1ccccc1)c1nc2ccccc2nc1N1CCCC1", "note": "(stereo not given)", "Nile Red retention, efflux inhibition": 1.13}
{"smiles": "COc1ccc(C2CC(c3ccccc3C(F)(F)F)=NN2c2ccc(S(N)(=O)=O)cc2)cc1", "note": "(stereo not given)", "Nile Red retention, efflux inhibition": -2.63}
{"smiles": "Cc1ccc(C)c(N2CCN(C(=O)C3CCCN(c4ncnc5c4nc4n5CCCCC4)C3)CC2)c1", "note": "(stereo not given)", "Nile Red retention, efflux inhibition": 223}
{"smiles": "CC(C)C(=O)N1CCC2(CC1)Oc1ccc(F)cc1C(=O)C21CC(c2ccccc2)=NO1", "note": "(stereo not given)", "Nile Red retention, efflux inhibition": -0.13}
{"smiles": "COc1cccc(N2CCN(C(=O)C3CCCN(c4ncnc5c4nc4n5CCCCC4)C3)CC2)c1", "note": "(stereo not given)", "Nile Red retention, efflux inhibition": -0.8}
{"smiles": "COc1cc(OC)c2c(-c3ccccc3)cc(=O)oc2c1C(CCN1CCCC(C)C1)c1ccc(N(C)C)cc1", "note": "(stereo not given)", "Nile Red retention, efflux inhibition": 137}
{"smiles": "COc1cc(OC)c2ccc(=O)oc2c1C(CCN1CCCCC1)c1ccc(N(C)C)cc1", "note": "(stereo not given)", "Nile Red retention, efflux inhibition": -0.86}
{"smiles": "C[C@H](CO)N1C[C@H](C)[C@@H](CN(C)S(=O)(=O)c2ccccc2)Oc2c(NC(=O)Nc3ccccc3)cccc2C1=O", "Nile Red retention, efflux inhibition": -1.33}
{"smiles": "O=C(C[n+]1cc(-c2ccc(F)cc2)n2c1CCC2)N1c2ccccc2Sc2ccccc21", "Nile Red retention, efflux inhibition": -4.27}
{"smiles": "CC(C)C(=O)N1CCC2(CC1)Oc1ccc(F)cc1C(=O)C21CC(c2ccc(Cl)cc2)=NO1", "note": "(stereo not given)", "Nile Red retention, efflux inhibition": -1.61}
{"smiles": "NS(=O)(=O)c1ccc(N2N=C(c3ccccc3)CC2c2cccc(Br)c2)cc1", "note": "(stereo not given)", "Nile Red retention, efflux inhibition": -8.65}
{"smiles": "O=C(/C=C/c1cccs1)N1CCC2(CC1)Oc1ccc(F)cc1C(=O)C21CC(c2ccccc2)=NO1", "note": "(stereo not given)", "Nile Red retention, efflux inhibition": 0.2}
{"smiles": "O=C(C1CCCN(c2ncnc3c2nc2n3CCCCC2)C1)N1CCN(c2cccc(Cl)c2)CC1", "note": "(stereo not given)", "Nile Red retention, efflux inhibition": -2.18}
{"smiles": "COc1cc(OC)c2ccc(=O)oc2c1C(CCN1CCCC(C)C1)c1ccc(N(C)C)cc1", "note": "(stereo not given)", "Nile Red retention, efflux inhibition": -0.53}
{"smiles": "CC1CN(c2nc3ccccc3nc2C(C#N)C(=O)NCc2ccc3c(c2)OCO3)CC(C)O1", "note": "(stereo not given)", "outcome": "inactive"}
{"smiles": "COc1ccc(CNC(=O)C(C#N)c2nc3ccccc3nc2N2CCN(C)CC2)cc1", "note": "(stereo not given)", "outcome": "inactive"}
{"smiles": "CCCCN1Cc2cc(C(=O)c3cc(OC)ccc3O)cnc2NC1=O", "Nile Red retention, efflux inhibition": 12.2}
{"smiles": "CCC(=O)N1CCN(c2ccc(Cl)cc2NC(=O)c2ccc3c(c2)OCCO3)CC1", "Nile Red retention, efflux inhibition": -3.15}
{"smiles": "Nc1ccc(C(=O)OCCc2ccccc2)cc1", "Nile Red retention, efflux inhibition": -1.89}
{"smiles": "COc1ccc(C2CC(c3cccc(OC)c3)=NN2c2ccc(S(N)(=O)=O)cc2)cc1", "note": "(stereo not given)", "Nile Red retention, efflux inhibition": -8.58}
{"smiles": "O=C(C1CCC(CNc2nc(=S)[nH]c3ccccc23)CC1)N1CCN(c2ccc(F)cc2)CC1", "note": "(stereo not given)", "Nile Red retention, efflux inhibition": -7.48}
